# PubChem BioAssay AID720536 (National Center for Advancing Translational Sciences (NCATS), 2013)
# In all, about 1,600 compounds went through this assay and about 650 (41%) were called active. About 39% were inconclusive and are not listed. Calls come from the whole dose curve; as a rule, active = well fitted inhibition curve with a large enough effect; inconclusive = small, poorly fitted or top-dose-only effect; inactive = no such curve, though single readings can be large or run the other way. So high a share suggests a set chosen from earlier hits. The full list was thinned out, with actives kept by preference.
# Assay: qHTS for Inhibitors of TGF-b: CCL64 Cells Orthogonal Assay for Cherry Picks; note: nearly all actives have a fitted effect of over 65% in size
# Conditions: CCL64 CAGA-GFP reporter, TGF-b stimulated, GFP fluorescence, 18 h; series mostly up to 46.1 µM
# From the text: TGF-b is a main component in the TGF-b signaling pathway which plays diverse roles in cellular and development pathways. TGF-b is the mediated by the transcription factors Smads. Although the Smad-dependent pathway is the primary canonical TGF-b signaling node, TGF-b1 can also activate alternative signaling pathways, including those involving MAPK (ERK, JNK and p38). This interaction may mediate or enhance Smad-dependent responses, or can exert Smad-independent effects. The complexity of this signaling cascade allows the TGF-b superfamily to perform unique, overlapping or redundant functions. We believe that targeting the TGF-beta pathway at the Smad-transcription factor level may eliminate the consequences of disrupting the entire pathway and offer specificity without affecting other signaling pathways. Smad3 is the primary transducer of TGF-b's signals and Smad3 regulates many functions attributed to TGF-b signaling. We hypothesize that Smad3 inhibitors will selectively eliminate Smad3-specific TGF-beta signals without undesired off-target effects. We aim to identify Smad3-small molecule antagonists using a quantitative high throughput screening (qHTS) approach. A high-throughput assay was developed to screen the NIH Molecular Libraries Small Molecule Repository (MLSMR). This is a cell based assay, where TGF-b is tagged with GFP. This orthogonal assay was run using CCL64 cells (as opposed to HepG2); activity was desired in this assay as this indicated the hits identified from the screen are not a cell-based artifact. MH087449NIH Chemical Genomics Center [NCGC] NIH Molecular Libraries Probe Centers Network [MLPCN] MLPCN Grant: MH087449 Assay Submitter (PI): Sushil Rane, National Institute of Diabetes and Kidney Diseases
# Suspensions of trypsinized CCL64 CAGA-GFP cells were dispensed into white, tissue culture-treated, solid 1536-well plates at 5uL/well (1000 cells/well final concentration) in DMEM medium supplemented with 1% FBS. Plates were incubated at 37 degrees C for 2 hours, after which 23 nL of compounds or DMSO were delivered to each well using a pin tool. One uL of recombinant TGF-beta in DMEM (1% FBS) was then dispensed (500 pg/mL final concentration), and plates were incubated at 37 degrees C for 18 hours. The plates were measured on an Acumen eX3 Explorer plate reader for GFP fluorescence (ex488/em500-530). GFP values were calculated by determining the mean GFP fluorescence of individual cells, and compiling these values for each well to determine a total well GFP signal. The %Activity was determined from the corrected fluorescence values. A titration of the known TGF-B inhibitor SB431542 was included to monitor plate performance, while unstimulated […] (-TGF-B) control wells were used to normalize %Activity of identified inhibitors; unstimulated wells corresponded to 100%Activity (full inhibition), while stimulated cell controls (+DMSO) were used to normalize 0%Activity (no inhibition). Concentration-response curves were fitted to the signals arising from the resulting fluorescence. The concentration-effect curves were then classified based on curve quality (r2), response magnitude and degree of measured activity, and compounds were subsequently categorized based on their curve class.
# Potency is the fitted concentration of half-maximal effect.
row,SMILES,Potency
1,COc1cc(/C=C2\Oc3ccc(C#Cc4ccc(O)cc4)cc3C2=O)cc(OC)c1,5.17 µM (active)
2,COc1ccc2nc(N3CCN(C(=O)c4ccc([N+](=O)[O-])o4)CC3)sc2c1,inactive
3,Clc1ccc(Nc2nc(-c3cccs3)cs2)nc1,29.1 µM (active)
4,O=C(NC1=CC(=O)c2ccccc2C1=O)c1ccccc1,3.66 µM (active)
5,O=C(Nc1ccc(Br)cn1)c1ccc([N+](=O)[O-])o1,13 µM (active)
6,CC(=O)c1ccc(-c2cnc3c(NC=O)cc(-c4cccc(NS(C)(=O)=O)c4)cn23)cc1,5.17 µM (active)
7,OCC1OC(n2cnc3c(N4CCCC4)ncnc32)C(O)C1O (centres undefined),inactive
8,COc1ccc(CC(=O)Nc2ccccc2NC(=O)c2ccco2)cc1OC,inactive
9,CN(C)c1nc(N)nc(CSc2nnnn2-c2cccc3ccccc23)n1,inactive
10,COc1cc(NC(=O)c2[nH]cnc2C(N)=O)cc(C(=O)Nc2cccc(C(F)(F)F)c2)c1,9.2 µM (active)
11,Cc1cccc(CS(=O)(=O)c2ncc(Cl)c(C(=O)Nc3ccc(F)cc3)n2)c1,4.61 µM (active)
12,Cc1ccc(C)c(S(=O)(=O)N2CCN(CC(=O)Nc3ccc([N+](=O)[O-])cc3)CC2)c1,inactive
13,OCCCNc1nccc(-c2cc(Nc3cccc(Cl)c3)ncn2)n1,1.3 µM (active)
14,COc1ccc(-c2csc(NC3OC(=O)c4ccccc43)n2)cc1 (centres undefined),11.6 µM (active)
15,COC(=O)COc1cccc2c(=O)n(CC(=O)NCc3ccccc3)ccc12,inactive
16,Clc1ccc2c(c1)C1=C(C(c3ccncc3)O2)C(c2ccc(Br)cc2)n2ncnc2N1 (centres undefined),10.3 µM (active)
17,COc1c(C(C)C)oc2cc3oc(=O)ccc3cc12,inactive
18,Fc1cc(F)c2nc(Nc3nc4c(F)cccc4s3)sc2c1,inactive
19,CCOC(=O)C1=C(N)N(c2ccc(C)cc2)C2=C(C(=O)CCC2)C1c1cccs1 (centres undefined),23.1 µM (active)
20,COc1cccc2sc(N(CCCN(C)C)C(=O)CCS(=O)(=O)c3ccccc3)nc12,2.91 µM (active)
21,Cc1nc(/N=C(\N)NC(=O)NC2CCCCC2)nc2ccccc12,20.6 µM (active)
22,Cc1ccc(S(=O)(=O)Nc2ccc3c(c2)C(=O)N([C@H](C)CO)C[C@@H](C)[C@@H](CN(C)C(=O)Nc2cccc4ccccc24)O3)cc1,inactive

row,SMILES,Potency
1,O=C(/C(=C/c1cccc(Cl)c1)c1nc2ccccc2[nH]1)c1ccccc1,4.61 µM (active)
2,COc1cc(NC(=O)c2ccccc2NS(=O)(=O)c2ccc(Cl)s2)cc(OC)c1,4.61 µM (active)
3,Cn1c(=O)n(C)c2cc(S(=O)(=O)N3CCCc4ccccc43)ccc21,inactive
4,c1ccc2cc3c(NCCN4CCOCC4)ccnc3cc2c1,13 µM (active)
5,CC1CCc2c(nc3ncnn3c2Nc2ccc(OC(F)(F)F)cc2)C1 (centres undefined),inactive
6,CN(C)CCNC(=O)c1ccc(Cl)c2cc3ccccc3nc12,4.61 µM (active)
7,O=C(Nc1ccc(C2CC2(Cl)Cl)cc1)c1cccc([N+](=O)[O-])c1 (centres undefined),14.6 µM (active)
8,COc1ccc(-c2onc(C)c2-c2ccc3c(c2)OCCO3)c(O)c1,14.6 µM (active)
9,O=C(CCC(=O)N1CCN(S(=O)(=O)c2ccc(Cl)cc2)CC1)NCc1cccc(C(F)(F)F)c1,inactive
10,Cc1cc(C)cc(N(CC(=O)N2CC=C(c3ccccc3)CC2)S(=O)(=O)c2c(C)noc2C)c1,10.3 µM (active)
11,Cc1ccc(CN2CC(N3CCC(Cc4ccccc4)CC3)CS2(=O)=O)cc1 (centres undefined),inactive
12,CC(=NNC(=S)N1CCCCCC1)c1ccccn1,4.11 µM (active)
13,Cc1ccc(-c2nc3ccc(Br)cn3c2Cc2ccccc2C(F)(F)F)cc1,inactive
14,COc1cccc(CNc2nc(NCc3ccccc3OC)nc3ccsc23)c1,18.4 µM (active)
15,CCCc1cc(-c2n[nH]c(=S)n2CC)c2ccccc2n1,inactive
16,CCCOc1ccccc1C1CC(=O)Nc2cc3c(cc21)OCO3 (centres undefined),13 µM (active)
17,O=[N+]([O-])c1ccccc1S(=O)(=O)Nc1cccc2cccnc12,8.2 µM (active)
18,Cc1cccc2sc(N(CCCN(C)C)C(=O)CCS(=O)(=O)c3ccccc3)nc12,3.26 µM (active)
19,COc1ccc(CNC(=O)C[C@H]2C[C@H](C(=O)N3CCOCC3)[C@@]3(CCC4CCCC4)c4[nH]c5ccc(Cl)cc5c4CCN3C2=O)cc1OC,5.17 µM (active)
20,Cc1cccc(NC(=O)c2nc(S(=O)(=O)Cc3ccccc3)ncc2Cl)c1,2.59 µM (active)
21,CCCOc1ccc(F)cc1-c1cc(C(=O)Nc2ccc(F)c(Cl)c2)[nH]n1,25.9 µM (active)
22,COc1cc(NC(=O)COC(=O)c2ccc([N+](=O)[O-])s2)cc(OC)c1OC,inactive
